Our source for the outcome and AC50 values is PubChem BioAssay (EPA / NIEHS).

Calls of active or inactive are those of the source. How the source made its calls: active means hit-call score of the fitted dose curve at least 0.9, where 1 is the maximum; inactive means score below 0.9.

Aryl hydrocarbon receptor (Homo sapiens), sequence (P35869 whole entry, looked up): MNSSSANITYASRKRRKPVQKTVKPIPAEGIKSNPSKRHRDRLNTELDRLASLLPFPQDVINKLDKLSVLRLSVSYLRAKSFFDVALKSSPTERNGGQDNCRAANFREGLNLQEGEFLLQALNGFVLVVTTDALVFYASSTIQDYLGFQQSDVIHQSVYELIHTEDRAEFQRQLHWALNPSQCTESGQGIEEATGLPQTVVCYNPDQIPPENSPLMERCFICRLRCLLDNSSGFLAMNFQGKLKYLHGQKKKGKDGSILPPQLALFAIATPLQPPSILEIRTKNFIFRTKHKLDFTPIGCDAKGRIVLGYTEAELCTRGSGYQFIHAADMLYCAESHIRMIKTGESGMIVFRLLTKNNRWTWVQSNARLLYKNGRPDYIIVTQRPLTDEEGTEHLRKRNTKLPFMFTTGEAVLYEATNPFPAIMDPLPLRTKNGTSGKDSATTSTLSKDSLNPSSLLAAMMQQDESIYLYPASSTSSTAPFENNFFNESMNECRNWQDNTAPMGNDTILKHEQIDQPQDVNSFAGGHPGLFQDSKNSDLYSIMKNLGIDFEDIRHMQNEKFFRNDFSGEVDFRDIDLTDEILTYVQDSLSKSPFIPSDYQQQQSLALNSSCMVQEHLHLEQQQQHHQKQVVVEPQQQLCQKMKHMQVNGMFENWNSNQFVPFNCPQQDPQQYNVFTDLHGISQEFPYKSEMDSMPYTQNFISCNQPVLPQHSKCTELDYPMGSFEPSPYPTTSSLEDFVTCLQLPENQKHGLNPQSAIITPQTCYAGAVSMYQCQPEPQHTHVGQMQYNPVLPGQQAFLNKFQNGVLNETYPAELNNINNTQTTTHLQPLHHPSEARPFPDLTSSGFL

Tested on in the first assay: not listed separately
Nature of the assay: ATG_DR4_LXR_CIS: Attagene CIS-FACTORIAL HepG2 Assay for human Liver X Receptor (LXR), DR4 submotif (AID 2282929). Conditions: HepG2 Attagene DR4 cis-reporter, mRNA transcription; actives raise or lower the signal. The procedure, abridged: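 Fluorescence intensity of labelled reporter cDNA fragments, separated by capillary electrophoresis, gives the signal. HepG2 cells bearing cis-regulated reporter constructs were treated 24 h; activity fitted bidirectionally relative to DMSO negative control.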
For the compound `NNCCO`, the outcome was inactive.
With `ClCCN1CCOCC1`, the outcome was inactive.
The term AC50 denotes the concentration giving half of the maximal activity seen. Regarding `C[C@@H]1O[C@@H](O[C@H]2C[C@@H](O)[C@]3(CO)[C@H]4[C@H](O)C[C@]5(C)[C@@H](C6=CC(=O)OC6)CC[C@]5(O)[C@@H]4CC[C@]3(O)C2)[C@H](O)[C@H](O)[C@H]1O`, the AC50 is 0.207 µM (active).
As to `CCOP(=O)(OCC)OC(=CCl)c1ccc(Cl)cc1Cl`, the compound was classed as inactive.
`O=C(CCl)Nc1ccccc1`: the AC50 is 76 µM (active).
For the compound `O=[N+]([O-])c1cccc2ccccc12`, the compound was called inactive.
In the case of `O=C1C[C@@H]2OCC=C3CN4CC[C@]56c7ccccc7N1[C@H]5[C@H]2[C@H]3C[C@H]46`, the result was inactive.
As to `CCOP(=S)(OCC)OP(=S)(OCC)OCC`, the AC50 was 29.5 µM (active).
With `CC(C)(c1ccc(O)c(-c2ccccc2)c1)c1ccc(O)c(-c2ccccc2)c1`, the AC50 is 4.85 µM (active).
On to `CC1(C)[C@H](C(=O)O[C@H](C#N)c2cccc(Oc3ccccc3)c2)[C@@H]1/C=C(\Cl)C(F)(F)F`, for which the call was inactive.
As for `CC(C)(c1ccccc1)c1cc(-n2nc3ccccc3n2)c(O)c(C(C)(C)c2ccccc2)c1`, the compound was classed as inactive.
Still for that read-out and setting: in the case of `FC(F)OCC(F)(F)C(F)(F)F` it was “inactive”; in that of `CCN(N=O)C(N)=O`, “inactive”.
In the case of `Oc1ccc(Cc2ccc(O)cc2)cc1`, the compound was called inactive.
On the same count and under the same terms, in the case of `CCOc1ccc(N)cc1` it was “inactive”.
On to `CCCCOP(=O)(CCCC)OCCCC`, for which the compound was classed as inactive.
The same measure, in the same setting: in the case of `O=C(CBr)c1ccc(O)cc1` it was “inactive”.
For the compound `ClCc1ccccc1CCl`, the AC50 was 16.6 µM (active).
As to `N#CCCC(Br)(C#N)CBr` (stereo not drawn), the result was inactive.
On to `c1cc[c]([Sb]([c]2ccccc2)[c]2ccccc2)cc1`, for which the half-maximal activity concentration (AC50) was 9.64 µM (active).
Consider `O=[N+]([O-])c1cc([As](=O)(O)O)ccc1O`, for which the compound was called inactive.
For the compound `CC(C=O)Cc1ccc2c(c1)OCO2` (stereo not drawn), the result was inactive.
`CCCCOC(C)=O`: the compound was called inactive.
In the case of `O=S(=O)(C(Cl)(Cl)Cl)C(Cl)(Cl)Cl`, the call was inactive.
`OC[C@@H](O)[C@H]1O[C@@H]2O[C@H](C(Cl)(Cl)Cl)O[C@@H]2[C@H]1O`: the call was inactive.
On the same count and under the same terms, in the case of `C=CC(Cl)CCl` (stereo not drawn) it was “inactive”.
As for `CC(C)(C1CCC(O)CC1)C1CCC(O)CC1` (stereo not drawn), the compound was classed as inactive.
Take `CCNc1nc(NCC)nc(SC)n1`: the compound was called inactive.
`O=c1[nH]c(=O)n(Cl)c(=O)n1Cl`: the result was inactive.
Take `C=CCOC(N)=O`: the result was inactive.
Still for that read-out and setting: in the case of `N#CS` it was “inactive”; in that of `CCCCC(CC)C(=O)Cl` (stereo not drawn), “inactive”; in that of `O=S1(=O)OC(c2cc(Br)c(O)c(Br)c2)(c2cc(Br)c(O)c(Br)c2)c2ccccc21`, “inactive”.
For the compound `O=C=Nc1ccc(Cl)cc1`, the call was inactive.
As for `CC(C)(C)c1cc([N+](=O)[O-])cc(C(C)(C)C)c1O`, the compound was classed as inactive.
In the case of `Cc1cc(Cl)ccc1OC(C)C(=O)O` (stereo not drawn), the call was inactive.
`C[N+](C)(C)Cc1ccccc1`: the result was inactive.
As to `CCOP(=S)(OCC)Oc1ccc(Cl)cc1Cl`, the result was inactive.
Regarding `Fc1cccc(Cl)c1CCl`, the outcome was inactive.

For a further assay, the target named is Aryl hydrocarbon receptor (Homo sapiens) (UniProt P35869). Description: ATG_Ahr_CIS: Attagene CIS-FACTORIAL HepG2 Assay for human Aryl Hydrocarbon Receptor (Ahr) (AID 2282930). The settings on record: HepG2 AhR cis-factorial reporter transcription; actives raise or lower the signal. In outline:
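HepG2, transient MRTU (cis) transfection, 24 h exposure. RNA → cDNA → PCR → 6-FAM primer extension → HpaI 2 h 37 C → CE. Fit: bidirectional, DMSO baseline.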
Regarding `NNCCO`, the AC50 was 25.7 µM (active).
For `ClCCN1CCOCC1`, the call was inactive.
For `C[C@@H]1O[C@@H](O[C@H]2C[C@@H](O)[C@]3(CO)[C@H]4[C@H](O)C[C@]5(C)[C@@H](C6=CC(=O)OC6)CC[C@]5(O)[C@@H]4CC[C@]3(O)C2)[C@H](O)[C@H](O)[C@H]1O`, the call was inactive.
In the case of `CCOP(=O)(OCC)OC(=CCl)c1ccc(Cl)cc1Cl`, the compound was called inactive.
In the case of `O=C(CCl)Nc1ccccc1`, the outcome was inactive.
Regarding `O=[N+]([O-])c1cccc2ccccc12`, the AC50 is 51.4 µM (active).
For `O=C1C[C@@H]2OCC=C3CN4CC[C@]56c7ccccc7N1[C@H]5[C@H]2[C@H]3C[C@H]46`, the call was inactive.
Still for that read-out and setting: in the case of `CCOP(=S)(OCC)OP(=S)(OCC)OCC` it was “inactive”; in that of `CC(C)(c1ccc(O)c(-c2ccccc2)c1)c1ccc(O)c(-c2ccccc2)c1`, “inactive”; in that of `CC1(C)[C@H](C(=O)O[C@H](C#N)c2cccc(Oc3ccccc3)c2)[C@@H]1/C=C(\Cl)C(F)(F)F`, “inactive”.
With `CC(C)(c1ccccc1)c1cc(-n2nc3ccccc3n2)c(O)c(C(C)(C)c2ccccc2)c1`, the outcome was inactive.
As to `FC(F)OCC(F)(F)C(F)(F)F`, the result was inactive.
Turning to `CCN(N=O)C(N)=O`, the outcome was inactive.
`Oc1ccc(Cc2ccc(O)cc2)cc1`: the compound was classed as inactive.
As to `CCOc1ccc(N)cc1`, the compound was called inactive.
Consider `CCCCOP(=O)(CCCC)OCCCC`, for which the call was inactive.
In the case of `O=C(CBr)c1ccc(O)cc1`, the call was inactive.
Turning to `ClCc1ccccc1CCl`, the compound was called inactive.
Consider `N#CCCC(Br)(C#N)CBr` (stereo not drawn), for which the AC50 was 33.4 µM (active).
For the compound `c1cc[c]([Sb]([c]2ccccc2)[c]2ccccc2)cc1`, the call was inactive.
For the compound `O=[N+]([O-])c1cc([As](=O)(O)O)ccc1O`, the outcome was inactive.
For `CC(C=O)Cc1ccc2c(c1)OCO2` (stereo not drawn), the outcome was inactive.
Take `CCCCOC(C)=O`: the call was inactive.
Consider `O=S(=O)(C(Cl)(Cl)Cl)C(Cl)(Cl)Cl`, for which the outcome was inactive.
Same read-out and setting: in the case of `OC[C@@H](O)[C@H]1O[C@@H]2O[C@H](C(Cl)(Cl)Cl)O[C@@H]2[C@H]1O` it was “inactive”.
On the same count and under the same terms, in the case of `C=CC(Cl)CCl` (stereo not drawn) it was “inactive”.
Turning to `CC(C)(C1CCC(O)CC1)C1CCC(O)CC1` (stereo not drawn), the compound was called inactive.
On to `CCNc1nc(NCC)nc(SC)n1`, for which the result was inactive.
Same read-out and setting: in the case of `O=c1[nH]c(=O)n(Cl)c(=O)n1Cl` it was “inactive”; in that of `C=CCOC(N)=O`, “inactive”; in that of `N#CS`, “inactive”.
`CCCCC(CC)C(=O)Cl` (stereo not drawn): the outcome was inactive.
Take `O=S1(=O)OC(c2cc(Br)c(O)c(Br)c2)(c2cc(Br)c(O)c(Br)c2)c2ccccc21`: the AC50 was 26 µM (active).
As for `O=C=Nc1ccc(Cl)cc1`, the result was inactive.
`CC(C)(C)c1cc([N+](=O)[O-])cc(C(C)(C)C)c1O`: the call was inactive.
As to `Cc1cc(Cl)ccc1OC(C)C(=O)O` (stereo not drawn), the AC50 was 28.5 µM (active).
In the case of `C[N+](C)(C)Cc1ccccc1`, the compound was classed as inactive.
Same read-out and setting: in the case of `CCOP(=S)(OCC)Oc1ccc(Cl)cc1Cl` it was “inactive”; in that of `Fc1cccc(Cl)c1CCl`, “inactive”.
